# Screening data as filed in PubChem.
# Compounds with a hit are over-represented: about 19% of the library has one in this group of screens.
# MCF10A rerep: A quantitative high throughput screen for small molecules that induce DNA re-replication in MCF 10a normal breast cells. MCF 10A DNA re-replication, Hoechst nuclear intensity, 48 h. Potency, µM (top dose mostly 46.1 µM), for inactives: at the highest dose activity, positive = re-replication, usual class: activators. 2.9% of 350,000 active; further: potency means the concentration at half of the fitted maximal effect; % of control where 0% means no effect; nearly all actives have a fitted effect of over 50% in size
# DT40 TDP1 CPT: qHTS for Inhibitors of human tyrosyl-DNA phosphodiesterase 1 (TDP1): qHTS in cells in presence of CPT | chicken DT40 Tdp1-/-;hTDP1 cells + 20 nM CPT, ATP luminescence, 48 h | Potency, µM (titrated, usually from 46.2 µM), without a hit: at the top dose activity change, negative = growth inhibition, actives largely listed as inhibitors | 12% of 420,000 active | AID 686979, 2013; further: potency means the concentration at half of the fitted maximal effect; on the % scale 0 is the no-effect control and ±100 the full control effect; nearly all actives have a fitted effect of over 55% in size
#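 Chicken DT40 Tdp1-/- cells complemented with human TDP1, 400 cells/well, exposed to compounds plus 20 nM camptothecin for at least 48 h at 37 C; viability read as ATP content by CellTiter-Glo luminescence.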
# DT40 TDP1 no CPT: qHTS for Inhibitors of human tyrosyl-DNA phosphodiesterase 1 (TDP1): qHTS in cells in absence of CPT; DT40 Tdp1-/- hTDP1 cells, no CPT, ATP luminescence, 48 h; Potency, µM (doses to about 46.2 µM), for the others: at the highest dose activity change, negative = growth inhibition, actives largely listed as inhibitors; 15% of 420,000 active; further: potency means the concentration at half of the fitted maximal effect; on the % scale 0 is the no-effect control and ±100 the full control effect; nearly all actives have a fitted effect of over 55% in size
#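 Compound effects on proliferation are scored in DT40 Tdp1-/-;hTDP1 cells in the absence of CPT. ATP levels (CellTiter-Glo luminescence) are recorded after a ≥48 hr, 37 °C incubation.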
# IL-1B inflam inh: qHTS for Inhibitors of Inflammasome Signaling: IL-1-beta AlphaLISA Primary Screen; THP-1 LPS/ATP IL-1B secretion, AlphaLISA, 16 h; hits give low values; activity change, % at 57.5 µM; 4.7% of 360,000 active; AID 743279, 2014; in the data active means activity change below about -50%; inconclusive means mostly about -30% to -49%; further: on the % scale 0 is the no-effect control and ±100 the full control effect
#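 THP-1 cells pretreated 1 hr with compounds (up to 57.5 uM final), then stimulated with LPS (250 ng/mL final) plus ATP (1.25 mM final); secreted IL-1B measured by AlphaLISA after 16 hr, decreased signal indicating inhibition.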
# BCR signal inh: qHTS Assay to Find Inhibitors of Chronic Active B-Cell Receptor Signaling. ABC-DLBCL IkBa-CBG/CBR reporter, luminescence ratio, 4 h. Potency, µM (highest dose often 46.1 µM), for inactives: at the highest dose activity change, negative = inhibition, most hits filed as inhibitors. 0.05% of 340,000 active. AID 493014, 2011; active means well fitted inhibition curve with a large enough effect in the signal ratio, with a control signal flat, not every such curve was filed as active; inconclusive means small, poorly fitted or top-dose-only effect, or effect the other way, or a change in a side signal; the % refers to the signal ratio;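 further: potency means the concentration at half of the fitted maximal effect; plate controls were basal doxycycline-induced cells for no effect and cells given 10 µM MG132 for full effect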
#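 Cell line TMD8 (human ABC DLBCL), stably expressing tet-inducible CBG68-IkBa fusion and CBR; IMDM/0.5% FBS; cpd up to 46 uM; dox induction, 4 h, 37C/5% CO2; dual luminescence; green/red ratio; MG132 control.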
# SW480 rereplic: A quantitative high throughput screen for small molecules that induce DNA re-replication in SW480 colon adenocarcinoma cells. SW480 DNA re-replication, Hoechst DNA content imaging, 48 h. Potency, µM (highest dose often 46.1 µM), for the others: top-dose re-replication activation, usual class: activators. 1.8% of 340,000 active. AID 624297, 2012; further: potency means the concentration at half of the fitted maximal effect; % of control where 0% means no effect; nearly all actives have a fitted effect of over 55% in size
#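 Image-based read-out: total Hoechst fluorescence of nuclei (405 nm excitation, 500-530 nm emission), with hits raising the fraction of high-intensity nuclei. SW480 colon cells incubated 48 hr with compounds at 37 C.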
# Numbers without * were called inactive; i = inactive; ? = inconclusive; . = no result shown; ! = a repeat was not active; [ ] = remark or other dose. Unless noted, the call rests on the fitted dose curve; in most records, active means well fitted curve in the direction sought with a large enough effect; inconclusive means small, poorly fitted or top-dose-only effect, or another doubt; inactive means no such curve, though single readings can be large; an effect the other way counts as inactive or inconclusive.
SMILES,MCF10A rerep,DT40 TDP1 CPT,DT40 TDP1 no CPT,IL-1B inflam inh,BCR signal inh,SW480 rereplic
CC1CC[C@]2(CO)CC[C@]3(C)C(=CCC4[C@@]5(C)CCC(O)C(C)(C)C5CC[C@@]43C)C2C1C (some centres undefined),.,6.6%,2.0%,.,.,.
COc1ccc(-c2c(C#N)sc(C(N)=O)c2-c2ccc(OC)cc2)cc1,16.2%,?,10.3µM*,23.5,?,-4.5%
O=C1[C@H]2[C@@H](c3ccccc3)N[C@]3(CCCN(Cc4ccco4)C3=O)[C@H]2C(=O)N1Cc1ccccc1,.,?,?,-20.9,.,.
O=C(COC(=O)c1cc(S(=O)(=O)N2CCCCC2)ccc1N1CCOCC1)c1ccc(F)cc1,0.6%,5.5%,-20.8%,?,-3.1%,-92.8%
CC1=C(C(N)=O)C(c2ccc(C)cc2)n2nc(SCc3ccccc3F)nc2N1 (centres undefined),.,-19.6%,-13.6%,.,.,.
C[C@H](CO)N1C[C@H](C)[C@@H](CN(C)Cc2ccc(Oc3ccccc3)cc2)Oc2cc(Br)ccc2S1(=O)=O,.,23.1µM*,11.6µM*,-1.9,.,.
COc1c(C)cc(Br)cc1C(=O)Nc1ccccc1N1CCN(C(=O)c2ccccc2)CC1,0.9%,?,14.6µM*,13.5,2.6%,1.8%
CC1Cc2nc(SCC(=O)Nc3ccc4c(c3)OCO4)n(Cc3ccccc3)c(=O)c2S1 (centres undefined),?,16.4µM*,?,-19.4,?,?
COc1ccc2oc(=O)c(-c3nc(-c4cc(OC)c(OC)c(OC)c4)no3)cc2c1,.,-10.7%,-15.5%,.,.,.
O=C(OC1C2C=CC1C1C(=O)NC21)c1ccccc1 (centres undefined),.,2.2%,-22.8%,-10.2,.,.
C[C@@]12C(=O)Nc3ccc(Br)cc3C(=O)N1[C@H]1c3cc(Cl)ccc3OC[C@@H]1[C@@H]2c1ccccc1,8.6%,?,18.4µM*,-15.7,?,8.2%
COc1cc(/C=C(\C#N)C(=O)NCC2CCCO2)ccc1OCCC(C)C (centres undefined),6.7%,20.6µM*,16.4µM*,4.0,?,-4.6%
CCC(C(=O)Nc1ccc(OC)c(Cl)c1)c1ccccc1 (centres undefined),4.4%,4.0%,-7.2%,6.4,-1.4%,-1.4%
COc1ccc(Nc2c3c(nc4ccccc24)CCC3)cc1,1.4%,?,20.6µM*,.,?,7.7%
CC(OC(=O)c1ccc(Cl)c(S(=O)(=O)N2CCOCC2)c1)C(=O)Nc1ccc(S(N)(=O)=O)cc1 (centres undefined),-22.1%,1.3%,-0.1%,27.8,-2.5%,-67.0%
O=S(=O)(NCCc1cn2ccsc2n1)c1ccc(Cl)cc1,.,-16.8%,-15.3%,.,.,.
CC(=O)Nc1ccc(S(=O)(=O)N2CCCc3ccccc32)cc1,9.2µM*,6.51µM*,9.2µM*,54.3,0.5%,4.61µM*
CCCOCc1cc(CN2CCN(c3ccccc3OC)CC2)c(O)c2ncccc12,.,4.61µM*,2.91µM*,.,.,.
Clc1ccc(OCCN2CCCCC2)c(Cl)c1,-5.4%,-8.3%,-20.7%,-13.1,?,-0.7%
CC1(C(=O)Nc2ccc(Cl)c(C(F)(F)F)c2)Cc2c(-c3ccccc3)ccnc2O1 (centres undefined),.,?,?,-16.7,.,.
COc1ccc(C(=O)Nc2ccc(S(=O)(=O)N3CCN(C)CC3)cc2)cc1[N+](=O)[O-],?,0.5%,8.8%,3.8,?,-47.9%
O=C(NCc1ccco1)C1(S(=O)(=O)c2ccccc2)CC=CC1,66.7%,?,-15.2%,35.0,-3.3%,-7.6%
CCN1CCn2c3c(c4cc(C)ccc42)CCCC31 (centres undefined),13.2%,?,23.1µM*,-6.2,?,-0.2%
CCN(C(=O)CN1C(=O)CN(C)C1=O)c1cccc2ccccc12,-1.7%,11.6µM*,?,?,1.1%,3.9%
Cc1ccc(CCNC(=O)c2cc3c(-c4ccccc4F)nn(C)c3s2)cc1,.,-25.4%,?,.,.,.
SMILES,MCF10A rerep,DT40 TDP1 CPT,DT40 TDP1 no CPT,IL-1B inflam inh,BCR signal inh,SW480 rereplic
Clc1c2c(nc3ccccc13)CCC2,-2.2%,-22.6%,2.2%,-9.9,0.4%,-30.2%
CC1=C(C(=O)N(C(C)C)C(C)C)CC(CC(=O)NCc2cccc3ccccc23)C(=O)N1Cc1ccc(F)cc1 (centres undefined),.,?,?,-67.7*,.,.
CCOC(=O)c1c[nH]c2c([N+](=O)[O-])cc(OC)cc2c1=O,22.1%,7.31µM*,16.4µM*,1.1,.,16.4µM*
Cc1cc(C)cc(Nc2sc(C(=O)c3ccccc3)c(N)c2S(=O)(=O)c2ccccc2)c1,.,-24.2%,?,.,-6.7%,.
Nc1c2c(nc3ccccc13)CCCC2,?,16.8µM*!,18.4µM*!,-17.9,?,?
COc1ccc2c(c1OC)CN(C)CCc1cc3c(cc1C(O)C2)OCO3 (centres undefined),12.0%,?,?,1.8,1.4%,-3.1%
Cc1noc(C)c1COc1ccccc1C(=O)N1CCN(S(=O)(=O)c2ccccc2C(F)(F)F)CC1,1.8%,?,?,0.0,-1.1%,1.5%
CCn1c(=O)n(CC(=O)N2CCN(c3ccccc3F)CC2)c(=O)c2ccccc21,-1.1%,-3.2%,?,-11.4,-3.3%,-9.8%
COc1ccccc1NC(C)C(=O)c1c(C)[nH]c2ccccc12 (centres undefined),.,-29.5%,?,.,.,.
CC(=O)N1CCc2cc(S(=O)(=O)C(C)CC(=O)NCc3ccco3)ccc21 (centres undefined),.,-3.3%,-8.3%,-2.5,.,.
COc1ccc(-c2nc3ccccc3c(=O)n2CCOc2ccccc2C)cc1,-1.9%,?,18.4µM*,28.2,-0.1%,0.7%
Cc1ccc(C(=O)N2CCCC2(C)C(=O)NCC(C)C)cc1F (centres undefined),.,-8.3%,-14.7%,15.4,.,.
Cc1ccc(-n2c(-c3ccccc3)nnc2-c2cccs2)cc1,-9.5%,?,-5.7%,-0.4,-2.1%,2.5%
O=C(Nc1c(F)cccc1F)c1cnc(N2CCN(c3ccccn3)CC2)c2ccccc12,19.7%,23.1µM*,23.1µM*,?,?,15.5%
Cc1sc2ncnc(NCC3CCCO3)c2c1C (centres undefined),3.0%,16.4µM*,9.2µM*,10.9,-14.7%,2.6%[9.22 µM]
CCOC(=O)[C@]12CCCC=C1N(Cc1ccc(Cl)cc1Cl)C(=O)[C@H](CC(=O)N1CCN(C(=O)c3ccco3)CC1)C2,.,?,16.4µM*,-13.8,.,.
CC(=O)Nc1cc(C(C)C)c(O)c(C(C)C)c1,-3.5%,-6.7%,-27.2%,-1.7,4.1%,3.0%
Cc1ccc(CNc2nnc(C)c3nnn(Cc4ccc(F)cc4)c23)cc1,.,?,1.8%,.,.,.
Cc1cc(Nc2cccc(Cl)c2)nc2ccc(NC(=O)Cc3ccc(Cl)cc3)cc12,.,18.4µM*,?,.,.,.
CCc1ccc(-c2cc(C)no2)cc1S(=O)(=O)N1CCN(c2cccc(Cl)c2)CC1,.,1.03µM*,0.651µM*,.,.,.
